The supplement of paper PMC3545927
The list shows a part of the results. No count for the full screen is at hand.

Target: furin, P09958
Experiment: furin cleavage Z-score vs untreated control; higher = more cleavage, active = 3.5 or more, inactive = 1 or less, 8 variable residues between constant flanks
How it was run: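 Purified furin cleaved 8-mer peptides that were fused to a cDNA oligonucleotide and held on magnetic beads by their N-terminus. Each 0.01 ml reaction used a 1:10 enzyme:substrate ratio in 50 mM HEPES pH 7.5 with CaCl2 and NaCl and ran 7.5, 15 or 30 min. Released DNA was adapter-tagged by PCR and sequenced, and read counts gave abundance. The cleavage Z-score came from log counts against furin-free reactions, lowess-adjusted and scaled by median absolute deviation.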

Sequence of furin, P09958 (P09958 whole entry): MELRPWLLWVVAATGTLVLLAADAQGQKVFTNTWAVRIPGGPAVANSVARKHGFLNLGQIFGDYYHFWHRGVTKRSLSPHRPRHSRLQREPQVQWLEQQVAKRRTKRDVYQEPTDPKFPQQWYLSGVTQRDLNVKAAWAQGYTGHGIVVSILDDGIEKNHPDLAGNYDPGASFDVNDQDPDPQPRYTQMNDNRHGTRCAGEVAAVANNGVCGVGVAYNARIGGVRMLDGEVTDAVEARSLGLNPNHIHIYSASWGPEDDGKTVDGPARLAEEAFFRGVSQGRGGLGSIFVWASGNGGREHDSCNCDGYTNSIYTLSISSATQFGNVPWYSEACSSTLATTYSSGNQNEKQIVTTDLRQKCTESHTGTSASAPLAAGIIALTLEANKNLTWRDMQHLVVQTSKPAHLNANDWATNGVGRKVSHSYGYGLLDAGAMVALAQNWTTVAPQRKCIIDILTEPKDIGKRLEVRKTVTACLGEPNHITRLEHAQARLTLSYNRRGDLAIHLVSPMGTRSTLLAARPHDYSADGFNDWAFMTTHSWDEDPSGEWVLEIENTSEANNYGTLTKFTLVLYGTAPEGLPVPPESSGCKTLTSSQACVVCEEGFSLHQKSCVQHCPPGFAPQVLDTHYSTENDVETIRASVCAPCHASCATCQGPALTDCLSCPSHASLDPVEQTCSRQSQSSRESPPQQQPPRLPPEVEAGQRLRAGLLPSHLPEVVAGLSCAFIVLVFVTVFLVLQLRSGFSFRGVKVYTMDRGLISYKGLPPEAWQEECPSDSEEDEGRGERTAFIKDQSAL

| Sequence | furin cleavage Z-score (7.5 min) | furin cleavage Z-score (15 min) | furin cleavage Z-score (30 min) |
| --- | --- | --- | --- |
| CADMMEECSQAGNASASA [HC1806] | -0.946 (inactive) | -0.28 (inactive) | -0.569 (inactive) |
| CAAKVLVVLLAGNASASA [HC345] | -0.548 (inactive) | -0.603 (inactive) | 0.816 (inactive) |
| CAAKSRQMRSAGNASASA [FS-321] | 12.3 (active) | 12.5 (active) | 8.77 (active) |
| CAAKSRQRRQAGNASASA [FS-1583] | 9.65 (active) | 11 (active) | 7.11 (active) |
| CANEKRQRRQAGNASASA [FS-552] | 8.64 (active) | 9.03 (active) | 8.4 (active) |
| CATHMRQMRSAGNASASA [FS-304] | 5.44 (active) | 7.85 (active) | 7.29 (active) |
| CAQALPVWARAGNASASA [HC1302] | -0.162 (inactive) | 0.223 (inactive) | -0.716 (inactive) |
| CAATRDGKLPAGNASASA [HC284] | 0.288 (inactive) | -1.04 (inactive) | 0.353 (inactive) |
| CATMRIVGPRAGNASASA [HC1182] | 0.31 (inactive) | 1.38 | 0.463 (inactive) |
| CATTRCSGSWAGNASASA [HC1873] | -2.28 (inactive) | -0.493 (inactive) | -0.341 (inactive) |
| CAGCIITSLTAGNASASA [HC681] | -0.591 (inactive) | -0.913 (inactive) | -0.483 (inactive) |
| CAHEMEECSQAGNASASA [HC1795] | 0.638 (inactive) | -0.825 (inactive) | 0.0903 (inactive) |
| CAPIIRKSRGAGNASASA [FS-1472] | 10 (active) | 10.9 (active) | 7.97 (active) |
| CAKNSRKLRGAGNASASA [FS-258] | 0.0851 (inactive) | 1.03 | 2.96 |
| CAASSRPRRGAGNASASA [FS-10] | 5.57 (active) | 4.59 (active) | 4.78 (active) |
| CALIAFASRGAGNASASA [HC1120] | 0.403 (inactive) | -0.694 (inactive) | 0.0807 (inactive) |
| CAPGRRPRRGAGNASASA [FS-68] | 10.4 (active) | 9.49 (active) | 8.86 (active) |
| CAGALRPRRGAGNASASA [FS-421] | 1.31 | 0.929 (inactive) | 0.673 (inactive) |
| CAEPPRPRRGAGNASASA [FS-992] | -0.496 (inactive) | -0.299 (inactive) | 0.0496 (inactive) |
| CAHLHQNIVDAGNASASA [HC506] | -0.675 (inactive) | -0.105 (inactive) | -1.09 (inactive) |
| CASPTTALVMAGNASASA [HC324] | 0.089 (inactive) | -0.626 (inactive) | -1.02 (inactive) |
| CARQRRLVLVAGNASASA [FS-2764] | -0.772 (inactive) | -0.609 (inactive) | 1.17 |
| CARQRRAITVAGNASASA [FS-2509] | 4.39 (active) | 7.17 (active) | 7.22 (active) |
| CARNRRIITVAGNASASA [FS-3198] | 0.0348 (inactive) | -1.25 (inactive) | 0.314 (inactive) |
| CARQPRVDFVAGNASASA [FS-2064] | -1.17 (inactive) | -0.264 (inactive) | -0.469 (inactive) |
| CARQRRAFQVAGNASASA [FS-2508] | 1.92 | 4.22 (active) | 6.29 (active) |

| Sequence | furin cleavage Z-score (7.5 min) | furin cleavage Z-score (15 min) | furin cleavage Z-score (30 min) |
| --- | --- | --- | --- |
| CARERRYSTVAGNASASA [FS-2551] | -0.101 (inactive) | 1.01 | 0.281 (inactive) |
| CARQRRARFVAGNASASA [FS-1770] | 6.58 (active) | 8.49 (active) | 7.14 (active) |
| CAVVCMSMSYAGNASASA [HC88] | -1.17 (inactive) | -0.925 (inactive) | 0.213 (inactive) |
| CAPPSWDQMWAGNASASA [HC961] | 1.06 | -0.132 (inactive) | 1 |
| CAVKNGTMRIAGNASASA [HC1180] | 2.3 | 1.25 | 0.508 (inactive) |
| CADTERKRRHAGNASASA [FS-411] | 8.87 (active) | 11 (active) | 9.59 (active) |
| CAHELRHRRHAGNASASA [FS-170] | 11 (active) | 10.9 (active) | 11 (active) |
| CADLYLVTRHAGNASASA [HC725] | -0.523 (inactive) | -1.17 (inactive) | -0.885 (inactive) |
| CAAEARKNRPAGNASASA [FS-1508] | -0.91 (inactive) | 0.425 (inactive) | -1.59 (inactive) |
| CARFRRKRRHAGNASASA [FS-854] | 9.74 (active) | 9.95 (active) | 7.32 (active) |
| CAPAIASLMAAGNASASA [HC1053] | -0.244 (inactive) | 1.04 | 0.347 (inactive) |
| CAFVPCHRPSAGNASASA [HC2307] | -1.81 (inactive) | 0.496 (inactive) | 0.113 (inactive) |
| CALHEYPVGSAGNASASA [HC1236] | -0.438 (inactive) | -0.864 (inactive) | -0.00108 (inactive) |
| CAEERARAKWAGNASASA [EK3] | 0.379 (inactive) | 1.71 | -0.287 (inactive) |
| CAEVVTSTWVAGNASASA [HC136] | 0.215 (inactive) | -1.42 (inactive) | -0.55 (inactive) |
| CAVVCDSMSYAGNASASA [HC92] | -1.45 (inactive) | 0.971 (inactive) | -0.149 (inactive) |
| CARFYRPVAVAGNASASA [FS-2670] | -2.66 (inactive) | -1.03 (inactive) | -2.39 (inactive) |
| CARVARFATSAGNASASA [FS-2529] | 2.89 | 4.14 (active) | 5.25 (active) |
| CARVARAMSIAGNASASA [FS-1797] | -0.644 (inactive) | 0.561 (inactive) | 2.57 |
| CAHARKAVTHAGNASASA [HC1426] | -1.35 (inactive) | -0.868 (inactive) | 0.178 (inactive) |
| CARVSRFVTWAGNASASA [FS-1804] | 0.465 (inactive) | 2.02 | 2.57 |
| CARVARDVAVAGNASASA [FS-3113] | 9.5 (active) | 11.7 (active) | 9.58 (active) |
| CARVARFVTHAGNASASA [FS-1798] | 0.861 (inactive) | 1.96 | 4.55 (active) |
| CAEPEPDVAVAGNASASA [HC1242] | -1.24 (inactive) | -1.89 (inactive) | 0.391 (inactive) |
| CAFTTLPALSAGNASASA [HC500] | 1.12 | -0.632 (inactive) | 1.28 |
